Results on twelve compounds are retold here after PubChem BioAssay.

Assay [1] is described as follows: E. coli DRC41 culture turbidity changes, primary screen, E. coli filamentation inducer project, strain DRC41, OD650, 48 h (AID 1152).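 Note: E. coli MC1000 strain DRC41 lacking acrAB efflux pump and sulA.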 Particulars: E. coli DRC41 (acrAB sulA), higher = more signal, called active from +8 up or from −8 down.
A short description of assay [2]: small-molecule binders of probe aLefty1, primary screen, biochemical, small-molecule microarray, 635/667 nm fluorescence (AID 1153).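 Note: score merges spot fluorescence with signal-to-noise ratio from the scanned slide images.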 The following applies: higher = more signal.
The nature of assay [3]: PSAC antagonists in infected red cells, primary screen, cell-based, P. falciparum Indochina, OD700, 1 h (AID 1154). Particulars: P. falciparum Indochina infected RBC osmotic lysis, higher = more signal, called active from +8 up or from −8 down.
Assay [4] is described as follows: PSAC antagonists in infected red cells, primary screen, cell-based, P. falciparum Indochina, OD700, 2 h (AID 1155).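 Note: lysis reports solute entry through the parasite surface anion channel PSAC; channel blockers reduce lysis of infected cells.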 The following applies: P. falciparum Indochina infected erythrocytes, osmotic lysis OD700; higher = more signal, called active from +8 up or from −8 down.
Assay [5] can be described thus: osmotic lysis modulators in infected erythrocytes, primary screen, PSAC antagonist project, cell-based, P. falciparum Indochina, OD700, 3 h (AID 1156). The following applies: higher = more signal, called active from +8 up or from −8 down.
Assay [6] is described as follows: PSAC antagonists in infected red cells, primary screen, cell-based, P. falciparum Indochina, OD700, 18 h (AID 1157). The following applies: P. falciparum Indochina infected erythrocytes, osmotic lysis OD700, 18 h; higher = more signal, called active from +8 up or from −8 down.
Assay [7] is described as follows: modulators of S6 phosphorylation in cells, primary screen, cell-based, A549, cytoblot, luminescence, serum-stimulated (AID 1158).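 Note: serum-stimulated A549 lung adenocarcinoma cells; signal is phosphorylated S6 detected by cytoblot immunostaining with HRP secondary.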 Particulars: A549 phospho-S6 cytoblot, 5 h, higher = more signal.
The target of assay [8] is NADPH oxidase 2 (Homo sapiens) (UniProt P04839). Description: NOX2-dependent H2O2 signal modulators, primary screen, NOX inhibitor project, cell-based, HEK293-NOX2, PMA-stimulated, Amplex Red fluorescence (AID 1159). Note: test concentration not given here. Particulars: 45 min, higher = more signal, called active from +8 up or from −8 down.
NADPH oxidase 2 (Homo sapiens), sequence (P04839 whole entry, looked up): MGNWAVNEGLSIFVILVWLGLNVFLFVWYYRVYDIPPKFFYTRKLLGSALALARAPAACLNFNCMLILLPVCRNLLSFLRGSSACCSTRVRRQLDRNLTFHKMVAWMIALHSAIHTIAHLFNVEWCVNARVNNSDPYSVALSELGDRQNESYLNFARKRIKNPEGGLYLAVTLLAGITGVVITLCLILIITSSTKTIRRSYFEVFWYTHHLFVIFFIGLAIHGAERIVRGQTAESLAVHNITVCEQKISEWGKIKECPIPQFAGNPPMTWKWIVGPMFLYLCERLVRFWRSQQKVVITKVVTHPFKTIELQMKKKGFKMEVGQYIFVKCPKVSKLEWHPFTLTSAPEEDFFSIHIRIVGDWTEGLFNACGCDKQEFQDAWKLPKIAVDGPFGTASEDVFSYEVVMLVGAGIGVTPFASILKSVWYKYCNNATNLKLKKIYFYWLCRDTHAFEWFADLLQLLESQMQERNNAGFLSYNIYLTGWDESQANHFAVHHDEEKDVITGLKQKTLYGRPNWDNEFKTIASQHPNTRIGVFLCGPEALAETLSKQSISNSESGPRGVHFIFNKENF
In assay [9] the target is NADPH oxidase 4 (Homo sapiens) (UniProt Q9NPH5). Put plainly: NOX4-dependent H2O2 signal modulators, primary screen, NOX inhibitor project, cell-based, HEK293-NOX4, tetracycline-induced, Amplex Red fluorescence (AID 1160). The following applies: 45 min, higher = more signal, called active from +8 up or from −8 down.
NADPH oxidase 4 (Homo sapiens), sequence (Q9NPH5 whole entry, looked up): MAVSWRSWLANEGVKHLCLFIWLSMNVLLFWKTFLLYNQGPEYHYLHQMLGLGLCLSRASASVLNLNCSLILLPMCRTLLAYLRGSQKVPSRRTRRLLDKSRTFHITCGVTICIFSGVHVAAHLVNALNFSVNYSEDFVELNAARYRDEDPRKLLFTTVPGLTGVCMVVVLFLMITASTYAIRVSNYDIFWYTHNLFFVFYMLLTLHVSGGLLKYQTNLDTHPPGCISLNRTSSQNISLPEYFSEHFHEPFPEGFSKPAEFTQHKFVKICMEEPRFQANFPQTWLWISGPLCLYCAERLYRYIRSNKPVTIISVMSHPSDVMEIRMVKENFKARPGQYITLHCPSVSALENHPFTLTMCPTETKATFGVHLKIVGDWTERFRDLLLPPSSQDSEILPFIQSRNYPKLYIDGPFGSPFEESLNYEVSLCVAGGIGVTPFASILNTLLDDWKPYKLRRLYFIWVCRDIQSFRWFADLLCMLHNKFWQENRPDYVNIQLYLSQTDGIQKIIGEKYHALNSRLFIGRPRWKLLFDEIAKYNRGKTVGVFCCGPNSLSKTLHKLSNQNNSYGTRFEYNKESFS
The target of assay [10] is NADPH oxidase 5 (Homo sapiens) (UniProt Q96PH1). Description: NOX5-dependent H2O2 signal modulators, primary screen, NOX inhibitor project, cell-based, HEK293-NOX5, Amplex Red fluorescence (AID 1161). The following applies: HEK293-NOX5, ionomycin, 45 min, higher = more signal.
NADPH oxidase 5 (Homo sapiens), sequence (Q96PH1 whole entry, looked up): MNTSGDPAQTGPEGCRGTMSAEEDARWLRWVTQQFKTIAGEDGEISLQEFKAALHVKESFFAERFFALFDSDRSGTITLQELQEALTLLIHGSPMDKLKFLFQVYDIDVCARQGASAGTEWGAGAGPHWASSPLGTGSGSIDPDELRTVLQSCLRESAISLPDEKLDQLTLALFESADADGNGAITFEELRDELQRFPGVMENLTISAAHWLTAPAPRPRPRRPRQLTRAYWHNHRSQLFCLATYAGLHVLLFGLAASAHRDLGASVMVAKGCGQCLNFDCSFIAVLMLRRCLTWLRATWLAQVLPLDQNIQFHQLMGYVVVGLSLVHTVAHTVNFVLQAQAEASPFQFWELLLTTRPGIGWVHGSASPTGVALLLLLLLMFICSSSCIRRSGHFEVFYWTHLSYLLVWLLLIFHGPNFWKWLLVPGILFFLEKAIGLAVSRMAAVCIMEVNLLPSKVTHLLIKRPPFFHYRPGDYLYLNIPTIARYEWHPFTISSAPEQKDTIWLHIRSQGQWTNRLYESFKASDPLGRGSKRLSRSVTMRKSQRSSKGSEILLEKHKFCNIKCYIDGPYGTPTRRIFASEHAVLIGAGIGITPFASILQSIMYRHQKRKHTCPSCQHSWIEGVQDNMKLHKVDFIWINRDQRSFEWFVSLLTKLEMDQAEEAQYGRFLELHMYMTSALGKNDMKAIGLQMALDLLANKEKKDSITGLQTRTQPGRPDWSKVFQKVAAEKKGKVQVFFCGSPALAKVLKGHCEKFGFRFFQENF

The source made the active and inactive calls.

For the compound `COc1ccc(CCNC(=O)[C@@]2(Sc3ccc(C)cc3)CC(=O)N(C3Cc4ccccc4C3)[C@@H]2c2ccc(CO)cc2I)cc1`, the z-score was 0.657 (inactive) in assay [1]; 10.7 (active) in [3]; 1.95 (inactive) in [4]; 0.497 (inactive) in assay [5]; 0.768 (inactive) in assay [6]; -0.123 in [7]. Moreover, the z-score in assay [8] was 1.51 (inactive); in assay [9] it was -1.66 (inactive); in assay [10], 1.9. Also, the composite z-score in assay [2] amounted to 0.627.

With `CC(C)=CCN[C@H](CO)c1ccccc1`, the z-score in [1] was -0.209 (inactive); in assay [3], 0.128 (inactive); in assay [4], -0.916 (inactive); in assay [5], 0.198 (inactive); in assay [6] it was -2.39 (inactive); in assay [7] it was 0.983. Further, the figures for the z-score in assay [8], in assay [9] and in [10] were -0.763 (inactive), -0.688 (inactive) and -1.61, respectively. The composite z-score in [2] was -0.114.

Regarding `C=C(COC)/C(=C/C[C@@H](OC(=O)c1ccncc1)c1ccc(CO)o1)c1cc(C(=O)OC)ccc1OC`, the z-score is 0.855 (inactive) in assay [1]; 3.87 (inactive) in assay [3]; 0.453 (inactive) in [4]; 1.57 (inactive) in assay [5]; 0.308 (inactive) in assay [6]; 0.934 in assay [7]. In addition, the figures for the z-score in assay [8], in [9] and in assay [10] were -0.631 (inactive), -0.124 (inactive) and -0.495, respectively. Moreover, in [2], the composite z-score amounted to 0.062.

Regarding `CC(C)C(=C=CC[C@@H](O)c1ccc(OCCO)cc1)C[C@@H](O)COCc1ccccc1`, the z-score in assay [1] was 1.45 (inactive); in assay [3], 8.51 (active); in assay [4] it was -0.15 (inactive); in assay [5], 0.776 (inactive); in assay [6], -0.46 (inactive); in [7] it was 4.27. Also, the z-score was -2.13 (inactive) in [8], -0.915 (inactive) in assay [9] and -2.41 in assay [10]. The composite z-score in assay [2] is 0.0341.

Turning to `NC(=O)NCC#Cc1ccc2c(c1)[C@]1(C(=O)N2)[C@H](c2ccc(O)cc2)N2[C@H](c3ccccc3)[C@H](c3ccccc3)OC(=O)[C@H]2[C@@H]1C(=O)O`, the z-score is -0.876 (inactive) in [1]; 3.1 (inactive) in [3]; 0.179 (inactive) in assay [4]; 0.259 (inactive) in assay [5]; 0.485 (inactive) in [6]; -0.0856 in assay [7]. Also, the z-score was 0.879 (inactive) in assay [8], -0.0146 (inactive) in [9] and -0.305 in assay [10]. The compound also yielded a composite z-score in assay [2] of -0.573.

With `CN(C)CCCCCCNC(=O)[C@H]1C[C@H]2C(=O)N3CCC[C@H]3C(=O)N2[C@H]1c1ccc(O)cc1`, the z-score in [1] was 1.47 (inactive); in assay [3], 0.89 (inactive); in [4], 0.326 (inactive); in assay [5], -0.664 (inactive); in [6], 0.253 (inactive); in assay [7], -0.549. Also, the z-score was 0.544 (inactive) in assay [8], -1.28 (inactive) in [9] and -0.0199 in [10]. In [2], this compound returned a composite z-score of 0.0811.

With `C=C(/C(=C/C[C@H](OC(C)=O)c1ccc(CO)o1)c1cc(C(=O)OC)ccc1OC)C(C)C`, the z-score in assay [1] is 0.376 (inactive); in [3] it was 2.48 (inactive); in assay [4], -1.22 (inactive); in [5], 2.6 (inactive); in assay [6], -2.17 (inactive); in [7], 2.41. The figures for the z-score in assay [8], in assay [9] and in assay [10] were -1.66 (inactive), -1.85 (inactive) and -2.34, respectively. The compound also came in with a composite z-score in assay [2] of -0.0559.

Regarding `CCOC(=O)C[C@H]1[C@H](OC(=O)c2ccc(C(=O)c3ccccc3)cc2)[C@@H](NC(=O)CC(C)C)c2cc(OCCCO)ccc2N1C(=O)c1ccc2ccccc2n1`, the z-score was 1.66 (inactive) in assay [1]; 3.64 (inactive) in assay [3]; 0.582 (inactive) in assay [4]; 0.0206 (inactive) in [5]; -0.135 (inactive) in assay [6]; 0.276 in assay [7]. In addition, the z-score in assay [8] was -1.46 (inactive); in assay [9] it was 0.892 (inactive); in [10], 0.97. For the same compound, the composite z-score in [2] is -0.0518.

`COc1cc2c(cc1OC)CN(C(=O)[C@@H]1[C@H]3C(=O)O[C@H](c4ccccc4)[C@H](c4ccccc4)N3[C@H](c3ccccc3OCCO)[C@@]13C(=O)Nc1ccc(C#CCCO)cc13)CC2`: the z-score in assay [1] was 0.761 (inactive); in assay [3], 2.28 (inactive); in [4], 1.05 (inactive); in [5], 0.85 (inactive); in assay [6], 0.565 (inactive); in [7], 0.212. The z-score in assay [8] was 1.29 (inactive); in assay [9], 1.15 (inactive); in assay [10] it was 0.301. Besides, in [2], the composite z-score was determined as 0.751.

Turning to `C=CCN1C(=O)[C@@]2(Cc3ccccc31)N=C(c1ccc(OCCCO)cc1)O[C@H]2c1ccccc1`, the z-score was 0.613 (inactive) in assay [1]; 14.6 (active) in assay [3]; 3.47 (inactive) in assay [4]; 3.29 (inactive) in assay [5]; 1.35 (inactive) in assay [6]; 0.104 in assay [7]. The z-score was -2.01 (inactive) in assay [8], -0.253 (inactive) in assay [9] and -2.65 in assay [10]. The same compound registered a composite z-score in [2] of 0.481.

In the case of `O=C(N1CCCCC1)[C@]1(Cc2ccccc2)N=C(c2ccc(OCCCO)cc2)O[C@@H]1c1ccccc1`, the z-score in [1] is -0.834 (inactive); in [3], 28 (active); in assay [4] it was 20.6 (active); in assay [5], 0.696 (inactive); in assay [6], 1.28 (inactive); in assay [7], 2.33. The z-score was -2.82 (inactive) in [8], -1.37 (inactive) in [9] and -1.7 in assay [10]. The same compound gave a composite z-score in assay [2] of 0.446.

As for `CN(C)C(=O)[C@@]1(CCS(=O)(=O)c2ccccc2)COC(c2ccc(OCCCO)cc2)=N1`, the z-score in assay [1] was 0.276 (inactive); in assay [3], 25.6 (active); in assay [4], 8.3 (active); in assay [5], 1.69 (inactive); in assay [6] it was 1.26 (inactive); in assay [7], 0.313. Moreover, the z-score was -2.71 (inactive) in assay [8], 0.265 (inactive) in assay [9] and -0.621 in assay [10]. The compound further returned a composite z-score in assay [2] of 0.0244.
